Among the data in PubChem BioAssay (NCI) are growth inhibition values, retold here.

Compounds without any hit were thinned out: in the full panel of roughly 79,000, 15% have a hit. A number with no mark means an inactive call. Calls of active or inactive are those of the source. No stated cut-off is given here; in the data, active means growth inhibition above about 70%; inactive means the rest.

Assay [1] is described as follows: NCI Yeast Anticancer Drug Screen. Data for the rad50 strain (AID 155).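 Further: 0% = growth of vehicle-only cultures of the same strain.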 The note with it: S. cerevisiae rad50 strain growth inhibition, active compounds read high. Summed up: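 A DNA repair-deficient yeast mutant serves as the test organism; compound-induced growth inhibition is calculated against vehicle-treated cells.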
The nature of assay [2]: NCI Yeast Anticancer Drug Screen. Data for the mec2-1 strain (AID 157). The note with it: S. cerevisiae mec2-1 strain, active compounds read high. Summed up:
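Vehicle-treated cultures served as reference for growth inhibition of compound-exposed mec2-1 yeast.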

Assay [3] is described as follows: NCI Yeast Anticancer Drug Screen. Data for the sgs1 mgt1 strain (AID 161).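 Further: 0% = growth of cultures given vehicle only.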 The note with it: S. cerevisiae sgs1 mgt1 strain, active compounds read high. Summed up: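 Mutant yeast exposed to compound; growth scored against vehicle-only wells.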
A short description of assay [4]: NCI Yeast Anticancer Drug Screen. Data for the cln2 rad14 strain (AID 165).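 Further: 0% = growth equal to vehicle treated cultures.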 The note with it: S. cerevisiae cln2 rad14 strain, active compounds read high. Summed up:
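Each compound was tested on cln2 rad14 yeast. Inhibition of growth was calculated against vehicle-exposed controls.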

Assay [5] is described as follows: NCI Yeast Anticancer Drug Screen. Data for the bub3 strain (AID 167). The note with it: S. cerevisiae bub3 mutant strain, active compounds read high. Summed up:
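Inhibition values come from growth of compound-treated mutant yeast normalised to vehicle-treated controls.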

The nature of assay [6]: NCI Yeast Anticancer Drug Screen. Data for the mlh1 rad18 strain (AID 175). The note with it: S. cerevisiae mlh1 rad18 strain growth inhibition, active compounds read high. Summed up:
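Vehicle-treated cultures served as the reference for growth inhibition in a yeast strain carrying DNA damage repair alterations exposed to each compound.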

The mark [7] stands for this setting: at 5.0 µM (retest, dose inferred, filed as 0.5).
[8] abbreviates: at 50.0 µM (retest, dose inferred, filed as 5.0).

Consider `Cc1cc(Br)ccc1NC(=O)/C=C/C(=O)O`, for which the growth inhibition in assay [1] (setting [7]) was -23%; in assay [1] (setting [8]) it was -36%; in assay [1] (at 50.0 µM) it was 0.1%; in assay [2] (setting [7]), -24%; in assay [2] (setting [8]) it was -5%; in assay [2] (at 50.0 µM) it was 4.25%. Moreover, the growth inhibition is -17% in assay [3] (setting [7]); -4% in assay [3] (setting [8]); 17.4% in assay [3] (at 50.0 µM); 10% in assay [4] (setting [7]); 22% in assay [4] (setting [8]); 7.15% in assay [4] (at 50.0 µM). Further, the growth inhibition is -4% in assay [5] (setting [7]); -13% in assay [5] (setting [8]); 20.2% in assay [5] (at 50.0 µM); 0% in assay [6] (setting [7]); -16% in assay [6] (setting [8]); 1.25% in assay [6] (at 50.0 µM).

For the compound `COc1cc(C=O)c(Cl)cc1O`, the growth inhibition in assay [1] (setting [7]) is 2%; in assay [1] (setting [8]) it was 21%; in assay [1] (at 50.0 µM), 55%; in assay [2] (setting [7]) it was 1%; in assay [2] (setting [8]), 43%; in assay [2] (at 50.0 µM) it was 67%. For the same compound, the growth inhibition in assay [3] (setting [7]) was 1%; in assay [3] (setting [8]), 47%; in assay [3] (at 50.0 µM), 90% (active); in assay [4] (setting [7]), -4%; in assay [4] (setting [8]), 25%; in assay [4] (at 50.0 µM), 60.2%. In addition, the growth inhibition in assay [5] (setting [7]) was -2%; in assay [5] (setting [8]) it was 14%; in assay [5] (at 50.0 µM), 44.5%; in assay [6] (setting [7]), 2%; in assay [6] (setting [8]) it was 34%; in assay [6] (at 50.0 µM), 77.8% (active).

For `CCOC(=O)CC1=NC(=Nc2ccc(Cl)c(Cl)c2)SC1`, the growth inhibition in assay [1] (setting [7]) was 0%; in assay [1] (setting [8]), 95% (active); in assay [1] (at 50.0 µM) it was 96.2% (active); in assay [2] (setting [7]), -3%; in assay [2] (setting [8]) it was 98% (active); in assay [2] (at 50.0 µM), 99% (active). Moreover, the growth inhibition was 0% in assay [3] (setting [7]); 98% (active) in assay [3] (setting [8]); 99.1% (active) in assay [3] (at 50.0 µM); -5% in assay [4] (setting [7]); 94% (active) in assay [4] (setting [8]); 96.6% (active) in assay [4] (at 50.0 µM). Also, the growth inhibition in assay [5] (setting [7]) is 4%; in assay [5] (setting [8]), 98% (active); in assay [5] (at 50.0 µM), 97.7% (active); in assay [6] (setting [7]), -2%; in assay [6] (setting [8]) it was 98% (active); in assay [6] (at 50.0 µM), 98.3% (active).

In the case of `COc1cc2c(cc1O)-c1c(cnn1-c1ccc([N+](=O)[O-])cc1)CCC2`, the growth inhibition in assay [1] (setting [7]) is 7%; in assay [1] (setting [8]), 56%; in assay [1] (at 50.0 µM), 79% (active); in assay [2] (setting [7]) it was 4%; in assay [2] (setting [8]), 27%; in assay [2] (at 50.0 µM), 91.9% (active). Moreover, the growth inhibition in assay [3] (setting [7]) is 4%; in assay [3] (setting [8]), 38%; in assay [3] (at 50.0 µM) it was 85.6% (active); in assay [4] (setting [7]), 3%; in assay [4] (setting [8]) it was 52%; in assay [4] (at 50.0 µM), 73% (active). In addition, the growth inhibition in assay [5] (setting [7]) was 0%; in assay [5] (setting [8]), 3%; in assay [5] (at 50.0 µM), 93.2% (active); in assay [6] (setting [7]) it was 17%; in assay [6] (setting [8]), 71% (active); in assay [6] (at 50.0 µM), 94.8% (active).

`CNC(=O)c1cc(NC(=O)c2ccc(C(=O)Nc3cc(C(=O)NC)cc(C4=NCCN4)c3)cc2)cc(C2=NCCN2)c1`: the growth inhibition was 3% in assay [1] (setting [7]); -3% in assay [1] (setting [8]); 98.8% (active) in assay [1] (at 50.0 µM); 11% in assay [2] (setting [7]); 1% in assay [2] (setting [8]); 99.6% (active) in assay [2] (at 50.0 µM). Besides, the growth inhibition was -6% in assay [3] (setting [7]); -3% in assay [3] (setting [8]); 99.3% (active) in assay [3] (at 50.0 µM); 0% in assay [4] (setting [7]); 8% in assay [4] (setting [8]); 92.8% (active) in assay [4] (at 50.0 µM). For the same compound, the growth inhibition in assay [5] (setting [7]) is 5%; in assay [5] (setting [8]), 1%; in assay [5] (at 50.0 µM), 98.7% (active); in assay [6] (setting [7]) it was 2%; in assay [6] (setting [8]), -19%; in assay [6] (at 50.0 µM), 98.6% (active).

On to `CC(C)=NOCCOC(=O)C(c1ccccc1)c1ccccc1`, for which the growth inhibition in assay [1] (setting [7]) was -4%; in assay [1] (setting [8]), 3%; in assay [1] (at 50.0 µM), 80.7% (active); in assay [2] (setting [7]), -5%; in assay [2] (setting [8]), 2%; in assay [2] (at 50.0 µM), 75% (active). For the same compound, the growth inhibition is -8% in assay [3] (setting [7]); -2% in assay [3] (setting [8]); 92% (active) in assay [3] (at 50.0 µM); 0% in assay [4] (setting [7]); 18% in assay [4] (setting [8]); 39.6% in assay [4] (at 50.0 µM). Moreover, the growth inhibition in assay [5] (setting [7]) was 7%; in assay [5] (setting [8]), 25%; in assay [5] (at 50.0 µM), 96.6% (active); in assay [6] (setting [7]), -6%; in assay [6] (setting [8]), 0%; in assay [6] (at 50.0 µM) it was 89% (active).
